A1 inh: inhibitors of A1. MEF A1-2A-BIM cells, caspase-Glo luminescence, 3 h; percent of clofoctol signal, DMSO as zero. caspase activation, % (concentration not given with the values). hit rate 0.51% among 21,000;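 active = most replicate scores above 10, or exactly half above 10 with mean activity above 10; inconclusive = mean activity below 10 while half the replicates exceed 10; inactive = most replicate scores below 10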;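 note: effector caspase 3 and 7 activity cleaving a DEVD luciferin substrate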
BJeLR viab HTS: lowers viability of BJeLR cells. BJeLR fibroblasts viability, CellTiterGlo ATP luminescence, 48 h; HRASV12, hTERT and SV40 LT/ST transformed. viability loss activity score, % (no concentration beside the values). hit rate 0.64% among 30,000; in the data active = viability loss activity score above about 50%; inconclusive = no clear call, values can overlap the other calls; inactive = below about 35%;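 note: higher score means fewer live cells and less ATP luminescence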
Large screens that a line does not name were inactive; ! = not confirmed by another sample. A selection: hits, their analogues and other compounds. The true share with any hit is near 0.9%.

COC(=O)CC(O)(CCCC(C)(C)O)C(=O)O[C@@H]1C(OC)=C[C@]23CCCN2CCc2cc4c(cc2[C@@H]13)OCO4 (stereo partly specified)	A1 inh 10 (no result: BJeLR viab HTS)
COC(=O)C1CCN(C(=O)C(C)Oc2ccccc2)CC1 (stereo unspecified)	none
CC(=O)Nc1ccc(OCC(O)CNC(C)C)cc1 (stereo unspecified)	none
O=C1C(SCCO)=C(SCCO)C(=O)c2ccccc21	BJeLR viab HTS 117
O=C1NCC(O)=C1C=Nc1ccc(C2CCCCC2)cc1	none (no result: A1 inh)
Cc1nc(Oc2ccc3c(C)cc(=O)oc3c2)c2c3c(sc2n1)CCC3	none
C=C1C(=O)O[C@@H]2C=C(C)[C@@H]3CC[C@@](C)(O)[C@@H]3C[C@H]12	none
Cc1nn(-c2ccccc2)c(N)c1C(NC(=O)c1ccccc1)(C(F)(F)F)C(F)(F)F	none (no result: A1 inh)
COc1ccc(CCNC(=O)c2cn(C3CCCC3)c(=O)c3c2c2ccccc2n3C)cc1OC	none (no result: A1 inh)
COc1cc([C@@H]2c3cc4c(cc3C(OC3O[C@@H]5COC(C)O[C@H]5[C@H](O)[C@H]3O)C3COC(=O)[C@@H]32)OCO4)cc(OC)c1O (stereo partly specified)	none
O=C(CCCCCN1C(=O)c2cccc3cccc(c23)C1=O)NO	BJeLR viab HTS 114
CCOC(=O)c1cnc(S/C=C/C(=O)c2ccc(C)cc2)nc1N	BJeLR viab HTS 90
O=C(c1ccc2c(c1)C(=O)c1ccccc1-2)c1ccccc1Br	none
Oc1cc(C2CCCCC2)cc(C2CCCCC2)c1	A1 inh 46
CCOc1ccc(-n2c(-c3nn(C)cc3Cl)n[nH]c2=S)cc1	none (no result: A1 inh)
OC(CN1CCN(c2cccc(Cl)c2)CC1)Cn1c2ccccc2c2ccccc21 (stereo unspecified)	none
O=C(O[C@H]1[C@H](Oc2ccccc2COC(=O)C2(O)C=CCCC2=O)O[C@H](CO)[C@@H](O)[C@@H]1O)c1ccccc1 (stereo partly specified)	BJeLR viab HTS 58
CN(Cc1ccccc1)S(=O)(=O)c1ccc(C(=O)Nc2ccc(-c3nc4ccccc4[nH]3)cc2)cc1	A1 inh 22, BJeLR viab HTS inconclusive
O=C1C(Nc2ccccc2)=CC(=O)c2ncccc21	BJeLR viab HTS 69
C=CCOc1ccccc1OCC(O)CNC(C)C (stereo unspecified)	BJeLR viab HTS 56
CCOc1ccc(NC(=O)Cc2ccccc2OC)cc1	none
CCCN(CCC)C(=O)Cn1ncc2c(=O)oc3ccc(C)cc3c21	none (no result: A1 inh)
CCc1ccc(N(CC)C(=O)c2cc3c(=O)n(CC)c4ccccc4c3s2)cc1	none (no result: A1 inh)
CCOC(=O)c1ccc(Nc2cc(C)nc(C)c2C(=O)OCC)cc1	none (no result: A1 inh)
CC(=O)O[C@H]1[C@H](Oc2ccccc2COC(=O)C2(O)C=CCCC2=O)O[C@H](CO)[C@@H](O)[C@@H]1O (stereo partly specified)	none
COc1ccccc1CNC(=O)C1c2ccccc2C(=O)N2CCc3ccccc3C12 (stereo unspecified)	none (no result: A1 inh)
FC(F)(F)c1cccc(Nc2ncnc3sc4c(c23)CCC4)c1	none
CCc1ccc(C2NC(=O)NC3=C2C(=O)CC(C)(C)C3)cc1 (stereo unspecified)	none (no result: A1 inh)
CCCc1ccc(-c2c(C)sc(N)c2C#N)cc1	A1 inh 12
Cc1nc(Oc2ccc(NC(=O)c3ccccc3)cc2)c2c3c(sc2n1)CCC3	A1 inh 29
CC1(C)CC(=O)c2cc(OCC(=O)NCc3ccccc3)ccc2O1	none (no result: A1 inh)
O=C1C2CC=CCC2C(=O)N1c1cccc2ccccc12 (stereo unspecified)	none (no result: A1 inh)
CSc1ccccc1NC(=O)CSc1nc2ccc(C)cc2[nH]1	none
CC(C)c1c(O)ccc2c1CCC1C(C)(C)CCC[C@]21C (stereo partly specified)	A1 inh 43
N#CCSc1nc2ccccc2c(=O)n1CCCC(=O)NCc1ccco1	none
COc1ccc2c(c1)CCc1c(C(=O)N3C(C)CCCC3C)noc1-2 (stereo unspecified)	none (no result: A1 inh)
O=C(c1ccccc1)N(c1ccc2oc3c(c2c1)CCCC3)S(=O)(=O)c1ccccc1	none
COc1ccccc1CC(=O)Nc1ccc(-c2nc3ccccc3[nH]2)cc1	A1 inh 29
CC1(C)CC(=O)c2c(SCCOC(=O)c3ccccc3Cl)sc(C#N)c2C1	none
COc1cc([C@@H]2c3cc4c(cc3[C@@H](OC3OC5COC(C)OC5C(O)C3O)[C@H]3COC(=O)[C@H]23)OCO4)cc(OC)c1O (stereo partly specified)	BJeLR viab HTS 52
O=C(CSc1nc2ccccc2o1)OCc1ccccc1	none
O=C(CSc1ccccn1)Nc1ccccc1C(F)(F)F	none
CCOC(=O)c1cnc(N2CCOCC2)nc1N	none
CC(C)(C)n1nc(-c2ccc(Cl)cc2)c2c(N)ncnc21	A1 inh 13
C=C1C(=O)O[C@H]2C3=C(C)CCC[C@]3(C)C(=O)C[C@@H]12	BJeLR viab HTS 53
c1ccc2c(c1)NC(c1ccc3c(c1)OCO3)S2 (stereo unspecified)	BJeLR viab HTS 72
CC(SCc1ccccc1)C(=O)Nc1cccnc1 (stereo unspecified)	none
O=C(NCc1ccccc1)c1ccc2nc3ccccc3c(=O)n2c1	none (no result: A1 inh)
CC(C)c1ccc2c(c1)CCC1[C@](C)(C(=O)O)CCC[C@]21C (stereo partly specified)	none
Nc1ncnc2c1c(I)cn2C1OC(CO)C(O)C1O (stereo unspecified)	A1 inh 26, BJeLR viab HTS 63
O=C(Nc1cccc(Br)c1)c1cccc2c1C(=O)c1ccccc1-2	A1 inh 26
CC1(C)CC(=O)c2sc(Nc3nc4c(F)cccc4s3)nc2C1	none (no result: A1 inh)
OC[C@H]1O[C@@H](n2cnc3c(NCc4ccco4)ncnc32)[C@H](O)[C@@H]1O	none
CCc1ccccc1NC(=O)CCN1C(=O)c2ccccc2C1=O	none
Cc1ccc2nc(S/C=C/C(=O)c3ccccc3)[nH]c2c1	BJeLR viab HTS 72
CCCCN(CC)S(=O)(=O)c1ccc(C(=O)Nc2ccccc2-c2nc3ccccc3[nH]2)cc1	none (no result: A1 inh)
CS(=O)c1sc(C(=O)OCc2ccccc2)c2c1C(=O)CC(C)(C)C2 (stereo unspecified)	BJeLR viab HTS 116
COC(=O)c1cc(=O)n(C)c(=Nc2ccc(F)cc2)s1	none (no result: A1 inh)
CCc1ccc(N2NC(=O)/C(=C/c3ccc4c(c3)n(C)c(=O)n4C)C2=O)cc1	none
COc1cc(C2Nc3ccccc3S2)cc(OC)c1OC (stereo unspecified)	none
CC1(C)CC(=O)C=C(Sc2nc3ccccc3o2)C1	BJeLR viab HTS 76
CCCc1ccc(O)c(N)c1	none
CCOc1ccc(N(C(C)C(=O)NCc2ccc(C)cc2)S(C)(=O)=O)cc1 (stereo unspecified)	none (no result: A1 inh)
COC(=O)c1ccc(Nc2cc(C)nc3ccccc23)cc1	BJeLR viab HTS 62
CC(=O)O[C@@]1(C)[C@@H]2CC(=C(C)C)C(=O)C[C@@]2(C)CC[C@H]1OC(=O)C1(C)OC1C (stereo partly specified)	BJeLR viab HTS 54
N#CCSc1nc2cc(C(=O)NCc3ccccc3)ccc2c(=O)n1CCc1ccccc1	A1 inh 22
Cc1ccc2oc(=O)c3cnn(CC(=O)NC(C)C)c3c2c1	none (no result: A1 inh)
OC(CN1CCNCC1)Cn1c2ccc(Br)cc2c2cc(Br)ccc21 (stereo unspecified)	A1 inh 16!
CCOC(=O)N1CCN(S(=O)(=O)c2cc(OC)ccc2OC)CC1	none (no result: A1 inh)
O=C1c2ccccc2C(=O)N1C(CO)C(O)c1ccccc1 (stereo unspecified)	none
